# In all, about 360,000 compounds went through this assay and about 10,000 (2.8%) were called active. Another 4% or so got no clear call; they are omitted. The call rests on the fitted dose curve; in most records, active means well fitted inhibition curve with a large enough effect; inconclusive means small, poorly fitted or top-dose-only effect; inactive means flat fitted curve, though single readings scatter. The sample as a whole holds a higher share of actives than the screen did.
# Target: Serine/threonine-protein kinase PLK1 (Homo sapiens) (UniProt P53350)
# Sequence (P53350 whole entry, looked up, the tested form may be a part): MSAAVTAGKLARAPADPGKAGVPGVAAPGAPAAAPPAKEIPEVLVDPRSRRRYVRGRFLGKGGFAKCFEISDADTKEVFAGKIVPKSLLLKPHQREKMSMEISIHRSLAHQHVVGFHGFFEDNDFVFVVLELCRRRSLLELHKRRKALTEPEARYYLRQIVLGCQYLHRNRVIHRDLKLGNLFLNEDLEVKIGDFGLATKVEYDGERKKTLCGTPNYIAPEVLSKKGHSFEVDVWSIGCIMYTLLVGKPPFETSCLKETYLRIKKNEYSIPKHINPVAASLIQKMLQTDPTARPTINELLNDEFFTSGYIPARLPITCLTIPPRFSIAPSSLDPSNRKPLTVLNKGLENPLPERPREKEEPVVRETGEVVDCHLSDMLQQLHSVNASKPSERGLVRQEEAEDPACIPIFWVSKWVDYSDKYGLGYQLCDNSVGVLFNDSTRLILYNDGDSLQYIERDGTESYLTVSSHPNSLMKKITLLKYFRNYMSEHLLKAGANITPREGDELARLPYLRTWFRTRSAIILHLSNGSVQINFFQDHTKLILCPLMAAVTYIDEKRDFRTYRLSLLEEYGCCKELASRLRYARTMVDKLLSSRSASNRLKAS
# Assay: qHTS for Inhibitors of PLK1-PDB (polo-like kinase 1 - polo-box domain): Primary Screen; further: nearly all actives have a fitted effect of over 65% in size; on max response, negative = inhibition: series mostly up to about 57 µM
# Conditions: Plk1 PBD binding of FITC phosphopeptide, fluorescence polarization
# On the % scale 0 is the no-effect control and ±100 the full control effect; potency means the concentration at half of the fitted maximal effect.
SMILES,"max response, negative = inhibition",Potency
C/C=N/NC(=O)CCCC(=O)N/N=C/C,–,29.9 µM (active)
COCCNC(=O)C1(C)CCCN(Cc2cccc(F)c2)C1 (stereo not given),-4.61% (inactive),–
CCCc1cc(=O)oc2c(C)c(OCC(=O)NCc3ccccn3)ccc12,0.145% (inactive),–
Cc1cc(=O)[nH]c2nnnn12,–,23.8 µM (active)
CC1(C(=O)NCC2CCOCC2)Cc2c(-c3cccc(C(N)=O)c3)ccnc2O1 (stereo not given),-6.03% (inactive),–
CC1CC(=O)N(CC(=O)Nc2cccc(Cl)c2)c2ccccc2S1(=O)=O (stereo not given),-2.47% (inactive),–
CCc1nc2ccc(C(=O)Nc3cc(-c4ccccc4)ccc3OC)cn2c1N(CC)CC(=O)N(C)C,-4.06% (inactive),–
CC(C)NC(=O)C1(C)CCCCCN1C(=O)c1ccc(-c2ccccc2)cc1 (stereo not given),-8.92% (inactive),–
CC(C)/C=N/NC(=O)c1cc(Br)ccc1O,-13.1% (inactive),–
CCOC(=O)C1CCCN(C(=O)c2cccc3ccccc23)CC1 (stereo not given),-9.5% (inactive),–
Cc1csc(=O)n1CCC(=O)OCC(=O)Nc1ccc(N2CCOCC2)cc1,1% (inactive),–
OC[C@@H]1CN(Cc2cccs2)C[C@H](n2cnc3c(Nc4ccccc4)ncnc32)O1,-1.6% (inactive),–
CCCNC(=O)C1(C)CCN(C(=O)c2ccccc2OC(F)(F)F)C1 (stereo not given),1.6% (inactive),–
O=S1(=O)CC(N2CCN(c3ccccn3)CC2)CN1Cc1ccc(F)cc1 (stereo not given),-5.38% (inactive),–
Cc1[nH][nH]c(=O)c1C(c1ccc(-c2ccc(Cl)cc2)o1)c1c(C)[nH][nH]c1=O,–,26.7 µM (active)
Cc1nc(C(F)(F)F)ccc1C(=O)N1CCC1(C)C(=O)NS(=O)(=O)c1ccccc1 (stereo not given),-4.71% (inactive),–
O=C(COC(=O)Cc1ccc(Cl)cc1Cl)NCc1ccco1,-7.73% (inactive),–
COc1ccc(C(=O)NCC[N+](C)(C)C)cc1,1.35% (inactive),–
CC(C)CCOc1ccc(C(=O)Nc2cc(S(=O)(=O)N3CCOCC3)ccc2N2CCOCC2)cc1,-15.2% (inactive),–
O=[N+]([O-])/C=C/c1ccc2c(ccn2Cc2ccccc2)c1,–,3.36 µM (active)
Cn1nnnc1-c1cc(Cl)cc(Cl)c1,–,26.7 µM (active)
N#Cc1c(C(F)(F)F)cc(-c2ccc(Cl)cc2)nc1SCC(=O)O,-8.73% (inactive),–

SMILES,"max response, negative = inhibition",Potency
CC1(C(=O)Nc2ccc3c(c2)OCCO3)CCN1C(=O)Cc1cc(F)ccc1F (stereo not given),2.25% (inactive),–
CN(C)c1nc(Nc2ccc(Cl)c(Cl)c2)nc(N(C)C)n1,–,2.99 µM (active)
Cc1ccc(C(=O)Nc2nc(N)n(-c3ccccc3)n2)cc1,-8.25% (inactive),–
C#Cc1ccc(NC(=O)C2(C)CCN2C(=O)Cc2ccc(-c3ccccc3)cc2)cc1 (stereo not given),7.1% (inactive),–
CCOC(=O)c1cc2cc(OC)ccc2n1C1CCN(C)CC1,-4.75% (inactive),–
N#Cc1c(N)sc2c1CCN(C(=O)OCc1ccccc1)C2,–,23.8 µM (active)
Cc1csc(SCC(=O)Nc2ccc(C)c(S(=O)(=O)N(C)C)c2)n1,-2.14% (inactive),–
CC/S(CC1CC1(Cl)Cl)=N\S(=O)(=O)c1ccc(C)cc1 (stereo not given),-0.46% (inactive),–
COc1ccc(CC(=O)NCc2nnc(SCC(=O)Nc3ncc(C)s3)n2C)cc1,–,13.4 µM (active)
CCc1nnc(NC(=O)c2ccco2)s1,-6.68% (inactive),–
O=C(N/N=C/c1ccc(Cl)cc1)c1nc2ccc([N+](=O)[O-])cc2c(=O)[nH]1,–,18.9 µM (active)
CC(C)CCC(=O)Nc1cc(S(=O)(=O)N2CCOCC2)ccc1N1CCCC1,-0.0205% (inactive),–
CN1OC[C@@H]2CN(C(=O)c3cccnc3)[C@H](c3ccc(N4CCCCC4)cc3)C[C@@H]21,-6.62% (inactive),–
Cc1cccc(N2C(=O)c3ccc(C(=O)Nc4cccc(C(=O)O)c4)cc3C2=O)c1,2.25% (inactive),–
COc1ccc(N(CC(=O)Nc2cc(OC)ccc2OC)S(=O)(=O)c2c(C)noc2C)cc1,2.36% (inactive),–
O=C1c2ccccc2C(c2nc3ccccc3[nH]2)N1c1ccccc1 (stereo not given),3.28% (inactive),–
COC(=O)c1ccc(NC(=S)NN2CCOCC2)cc1,-1.75% (inactive),–
O=C(c1ccccc1F)N1CCN(S(=O)(=O)c2ccc(Br)cc2)CC1,-0.788% (inactive),–
O=C(NNS(=O)(=O)c1ccc(F)cc1)c1cnccn1,-1.36% (inactive),–
C/C(Cn1nnc2ccccc21)=N\OC(=O)c1cc(F)c(F)cc1Cl,-15% (inactive),–
CCOC(=O)C(=Cc1ccccc1)C(=O)c1ccccc1,-10.7% (inactive),–
COc1ccc(N2c3ccccc3CN(Cc3ccccc3)[C@@H](C)[C@H]2Cc2ccc(-c3ccccc3)cc2)cc1,3.32% (inactive),–

SMILES,"max response, negative = inhibition",Potency
Nc1ccc2[nH]c(=S)sc2c1,–,2.99 µM (active)
COc1ccc(-c2[nH]nc3c2C(c2ccncc2)C(C#N)=C(N)O3)cc1 (stereo not given),-28.1% (inactive),–
CN(Cc1nc2ccccc2s1)C(=O)c1ccc(F)cc1,-6.86% (inactive),–
S=C(c1ccc(-c2ccccc2)o1)N1CCCCC1,–,9.47 µM (active)
COc1ccccc1C(=O)NC(=S)Nc1ccc(N2CCOCC2)cc1,–,26.7 µM (active)
COc1ccc(Sc2ccc(NC(=O)c3cccc(Cl)c3)cc2C#N)cc1,2.16% (inactive),–
CC(=O)NS(=O)(=O)c1ccc(NC(=S)NC(=O)C(C)(C)C)cc1,-8.92% (inactive),–
COC(=O)[C@@]1(Cc2ccc(F)cc2)[C@H]2c3cc(C(=O)N(C)C)n(CCc4c[nH]c5ccc(OC)cc45)c3C[C@H]2CN1C(=O)c1ccccc1,-0.876% (inactive),–
CC(=O)Nc1ccc(CN2CCN(Cc3ccc(F)c(F)c3)C(CCO)C2)cc1 (stereo not given),–,18.9 µM (active)
COCC(C)NC(=O)c1ccc(Cl)c(Cl)c1 (stereo not given),-9.11% (inactive),–
CC(C)OC(=O)CC(=O)CC(O)c1cccc([N+](=O)[O-])c1 (stereo not given),-7.74% (inactive),–
COc1ccc2oc(=O)cc(-c3cc4ccccc4o3)c2c1,–,26.7 µM (active)
COC(=O)c1ccc2nc(C3CCCCC3)c(Cc3cccc(F)c3)n2c1,-6.81% (inactive),–
CC(C)N1C(=O)c2ccccc2NC(=O)C1C(=O)NCc1cccs1 (stereo not given),-1.29% (inactive),–
CCOC(=O)c1sc(=NC(=O)c2ccc(Br)cc2)n(C)c1C,-3.76% (inactive),–
COc1cccc(CNS(=O)(=O)c2ccc3c(c2)CC(C)N3C(=O)C2CCC2)c1 (stereo not given),-3.29% (inactive),–
NCCCCC(C(=O)O)N(C(=O)OCc1ccccc1)C(=O)OCc1ccccc1 (stereo not given),-19.2% (inactive),–
CCOC(=O)C(NC(C)=O)C(=O)Nc1ccc(OC)cc1 (stereo not given),-7.21% (inactive),–
Cc1ccccc1OC(=O)Cn1c(C(F)(F)F)nc2ccccc21,–,15 µM (active)
COc1ccc(C2=Nc3ccccc3NC(=O)C2N(C(=O)c2cc3ccccc3[nH]2)c2ccccc2)cc1 (stereo not given),5.46% (inactive),–
C=CCOc1c(Br)cc(/C=N\n2nnnc2N)cc1OC,-13.9% (inactive),–
O=C(CSc1cccc[n+]1[O-])c1ccc(-c2ccccc2)cc1,–,23.8 µM (active)

SMILES,"max response, negative = inhibition",Potency
c1ccc2c(c1)nnn2-c1ccncc1,-7.91% (inactive),–
CC(=O)/C(=N\Nc1ccc(Cl)cc1Cl)Sc1cccc2cccnc12,–,4.23 µM (active)
Cc1sc2ncnc(SCC(=O)NC3CCS(=O)(=O)C3)c2c1C (stereo not given),-10.2% (inactive),–
O=C(NCC(F)(F)F)c1ccc(S(=O)(=O)NCCc2ccc3c(c2)OCCO3)cc1,-0.767% (inactive),–
COc1ccc(C=C2CCC3C(CCCC34OCCO4)C2=O)cc1 (stereo not given),-14.1% (inactive),–
CS(=O)(=O)/C(C#N)=C/c1cccn1S(=O)(=O)c1ccc([N+](=O)[O-])cc1,-19.8% (inactive),–
COc1ccc(C(=O)CSc2n[nH]c(N)n2)cc1,–,26.7 µM (active)
CC1(C(=O)Nc2ccccc2Br)CCN1C(=O)CC1CC1 (stereo not given),-11.1% (inactive),–
CN(CCO)C(=O)c1nc[nH]c1C(=O)N(C)Cc1ccccc1,-6.79% (inactive),–
CCC(=O)N1CCCC1(C)C(=O)Nc1ccc2c(c1)CCN2C(C)=O (stereo not given),-12.6% (inactive),–
CCOC(=O)CNC(=O)c1nn(-c2cccc(OC)c2)c(=O)c2ccccc12,-5.49% (inactive),–
CCOC(=O)[C@]12CCC=C1N(Cc1ccco1)C(=O)[C@H](CC(=O)NCc1cccc(C(F)(F)F)c1)C2,-26% (inactive),–
O=C(/C=C/c1cc2c(cc1Br)OCO2)NCc1ccc(Cl)cc1,-5.95% (inactive),–
CCN(C(=O)COC(=O)c1sccc1C)c1c(N)n(Cc2ccccc2)c(=O)[nH]c1=O,-3.78% (inactive),–
Cc1cccnc1C(NC(=O)C1CCN(Cc2ccc(Cl)c(Cl)c2)CC1)c1ccc(Cl)cc1 (stereo not given),-6.41% (inactive),–
CCC(=O)Nc1ccc(Nc2nc(Cl)nc(Nc3ccc(NC(=O)CC)cc3)n2)cc1,-16.7% (inactive),–
COc1ccc(NC(=O)N(C)C[C@H]2Oc3ccc(NC(=O)C4CC4)cc3C(=O)N([C@H](C)CO)C[C@@H]2C)cc1,-15.8% (inactive),–
CC(=O)Nc1ccc2c3c(ccc([N+](=O)[O-])c13)CC2,-1.77% (inactive),–
CC(C)n1ncc2c(C(=O)N3CCN(Cc4cccs4)CC3)cc(C3CC3)nc21,-8.38% (inactive),–

# — PubChem BioAssay AID720504 (National Center for Advancing Translational Sciences (NCATS), 2013)
